The values that follow come from PubChem BioAssay (NCATS).

Inconclusive results are not listed. Unmarked numbers belong to inactive results. Active and inactive are the calls of the source. Calls follow the shape of the dose curve; as a rule, active = well fitted cell-killing curve with a large enough effect; inconclusive = small, poorly fitted or top-dose-only effect; inactive = no such curve, though single readings can be large or run the other way.
Potency is read from the fitted curve at half-maximal effect.

The assay can be described thus: Quantitative High-Throughput drug screen in 47 multiple myeloma cell lines against the NCATS MIPE library collection: NCIH929_DSMZ cell viability assay (AID 1918978). Also: nearly all actives have a fitted effect of over 35% in size. The note with it: NCI-H929 myeloma viability, CellTiter-Glo ATP, 48 h; series mostly up to 45.8 µM; viability, % of control: at the top concentration. The source says:
PI: Beverly A. Mock Ph.D.
Laboratory of Cancer Biology and Genetics,
Center for Cancer Research, National Cancer Institute,
National Institute of Health, Bethesda, Maryland
Drug resistance and disease progression are common in multiple myeloma (MM) patients, underscoring the need for new therapeutic combinations. […] We hypothesized that effective combinations would reduce MYC expression and enhance p16 activity. […] These preclinical data identify potentially useful drug combinations for evaluation in drug-resistant MM and reveal potential mechanisms of combined drug sensitivity.
Described herein is the primary MIPE qHTS used to cherrypick compounds. Validated compounds were then further tested for potential synergistic activiy.
[1] Peat TJ, Gaikwad SM, Dubois W, Gyabaah-Kessie N, Zhang S, Gorjifard S, Phyo Z, Andres M, Hughitt VK, Simpson RM, Miller MA, Girvin AT, Taylor A, Williams D, D'Antonio N, Zhang Y, Rajagopalan A, Flietner E, Wilson K, Zhang X, Shinn P, Klumpp-Thomas C, McKnight C, Itkin Z, Chen L, Kazandijian D, Zhang J, Michalowski AM, Simmons JK, Keats J, Thomas CJ, Mock BA. Drug combinations identified by high-throughput screening promote cell cycle transition and upregulate Smad pathways in myeloma. Cancer Lett. 2023 Aug 1;568:216284. doi: 10.1016/j.canlet.2023.216284. Epub 2023 Jun 24. PMID: 37356470; PMCID: PMC10408729.
SEQUENCE No. (e.g., 1, 2, 3, etc.); […] (e.g., Cells, Incubation, Reagent, etc.); VALUE and DESCRIPTION.
1; Cells; 5 uL; white, solid bottom 1536-well Greiner assay plate.
2; Compounds; 23 nL; Kalypsis pin tool (Wako USA) equipped with a 1536-well pin head to transfer to the assay plates.
3; Incubation; 48 hours; 37C incubation.
4; Reagent;5uL; CellTiter Glo (Promega).
5; Detector; 425V; Luminescence; Viewlux PerkinElmer.
NOTES (numbers refer to Sequence numbers above)
1. The cell-based screening methods employed in this study were like those previously published. Briefly, the corresponding myeloma cell lines were screened in 1,536-well plates with 500 cells, 5-uL per well for inhibition of cell viability (assessed by measuring ATP levels with CellTiterGlo).
2. NCATS MIPE 4.0 library of approved and investigational drugs were added using the Kalypsis pin tool. Wells treated with DMSO only for 100% viability and media only for 0% viability were used as controls.
3. The assay plates were covered and incubated for 48 hours in a 37C, 5% CO2 incubator with controlled humidity.
4. After 48 hours, CellTilter-GloTM luminescent substrate mix (Promega) reagent was added to the assay plate and plates we incubated for 5 min at room temperature.
5. Signal was measured as median relative luminescence units on a ViewLux (PerkinElmer) multiplate reader.
[1] Heske CM, Davis MI, Baumgart JT, Wilson K, Gormally MV, Chen L, Zhang X, Ceribelli M, Duveau DY, Guha R, Ferrer M, Arnaldez FI, Ji J, Tran HL, Zhang Y, Mendoza A, Helman LJ, Thomas CJ. Matrix Screen Identifies Synergistic Combination of PARP Inhibitors and Nicotinamide Phosphoribosyltransferase (NAMPT) Inhibitors in Ewing Sarcoma. Clin Cancer Res. 2017 Dec 1;23(23):7301-7311. doi: 10.1158/1078-0432.CCR-17-1121. Epub 2017 Sep 12. PMID: 28899971; PMCID: PMC6636827.
On to `N#Cc1ccc(COC[C@H]2O[C@@H](n3c(NCc4ccc(Cl)c(Cl)c4)nc4c(N)ncnc43)[C@@H](O)[C@@H]2O)cc1`, for which the Potency is 20.9 µM (active).

Take `C[N+](C)([O-])CCNc1ccc(NCC[N+](C)(C)[O-])c2c1C(=O)c1c(O)ccc(O)c1C2=O`: the “viability, % of control” value was 116%.

On to `COc1cc2c(Nc3ccc(Cl)c(Cl)c3F)ncnc2cc1OCC1C[C@@H]2CN(C)C[C@H]2C1`, for which the Potency is 2.09 µM (active).

For `CCCCCN=C(N)NN=Cc1c[nH]c2ccc(OC)cc12`, the Potency was 13.2 µM (active).

Take `C=Cc1c(C)c2cc3nc(cc4[nH]c(cc5nc(cc1[nH]2)C(C)=C5CCC(=O)O)c(CCC(=O)OC)c4C)[C@@]1(C)C3=CC=C(C(=O)OC)[C@H]1C(=O)OC`: the Potency was 0.0833 µM (active).

For the molecule `O=C1c2cccc(O)c2C(=O)c2c(O)cc(CO)cc21`, the “viability, % of control” value is 95.7%.

Take `Cc1nc(NC(=O)N2CCC[C@@H]2C(N)=O)sc1-c1ccnc(C(C)(C)C(F)(F)F)c1`: the Potency is 0.148 µM (active).

On to `CCCc1nc(C(C)(C)O)c(C(=O)O)n1Cc1ccc(-c2ccccc2-c2nn[nH]n2)cc1`, for which the “viability, % of control” value was 75.7%.

Take `CON=C(C(=O)N[C@@H]1C(=O)N2C(C(=O)O)=C(Cn3ccc(=N)n3CCO)CS[C@H]12)c1csc(N)n1`: the “viability, % of control” value is 110%.

Regarding `COc1cc(OC)c(C=CS(=O)(=O)Cc2ccc(OC)c(NCC(=O)O)c2)c(OC)c1`, the Potency was 2.64 µM (active).

For the molecule `Cn1cc(-c2cnn3c(N)c(Br)c([C@H]4CCCNC4)nc23)cn1`, the Potency was 0.833 µM (active).

`Oc1ccc(-c2ccc(-c3cc(Nc4cccc(CNC5CC5)c4)n[nH]3)cc2)c(O)c1`: the Potency was 1.18 µM (active).

On to `CC(=O)NC(CS)C(=O)O` (stereo not given), for which the “viability, % of control” value is 92.8%.

As to `C#C[C@]1(O)CC[C@@H]2[C@@H]3CCc4cc(O)ccc4[C@H]3CC[C@@]21C`, the Potency is 3.72 µM (active).

In the case of `COc1ccnc2[nH]cc(C(=O)C(=O)N3CCN(C(=O)c4ccccc4)C[C@@H]3C)c12`, the “viability, % of control” value is 108%.

With `C=CCNC1=C2C[C@@H](C)C[C@H](OC)[C@@H](O)[C@@H](C)C=C(C)[C@H](OC(N)=O)[C@@H](OC)C=CC=C(C)C(=O)NC(=CC1=O)C2=O`, the Potency is 1.18 µM (active).

For `NC(=NCCCCCCN=C(N)N=C(N)Nc1ccc(Cl)cc1)N=C(N)Nc1ccc(Cl)cc1`, the Potency was 3.32 µM (active).

Regarding `Oc1cc(-c2nc(-c3ccccc3)[nH]c2-c2ccncc2)ccc1Cl`, the Potency is 3.72 µM (active).

Consider `COC[C@H](NC(=O)c1cnc(C)s1)C(=O)N[C@@H](COC)C(=O)N[C@@H](Cc1ccccc1)C(=O)[C@@]1(C)CO1`, for which the Potency is 0.0526 µM (active).

On to `CNC(=O)c1ccc(Nc2cc(Nc3ccccc3S(=O)(=O)C(C)C)c3cc[nH]c3n2)nc1`, for which the Potency was 0.935 µM (active).

In the case of `O=c1ccn([C@@H]2O[C@H](CO)[C@H](O)[C@@H]2F)c(=O)[nH]1`, the Potency was 11.8 µM (active).

For `C[C@H](CCC(=O)O)[C@H]1CCC2C3C[C@H](O)[C@@H]4C[C@H](O)CC[C@]4(C)C3CC[C@@]21C` (stereo not given in full), the “viability, % of control” value is 92.5%.

As to `COc1ccc(Nc2nccc(NCCO)n2)cc1`, the “viability, % of control” value was 88.9%.

Turning to `C=CC[C@@H]1C=C(C)C[C@H](C)C[C@H](OC)[C@H]2O[C@@](O)(C(=O)C(=O)N3CCCC[C@H]3C(=O)O[C@H](C(C)=C[C@@H]3CC[C@H](O)[C@H](OC)C3)[C@@H](C)[C@@H](O)CC1=O)[C@@H](C)C[C@@H]2OC`, the Potency is 3.32 µM (active).

Turning to `CN[C@H]1[C@@H](O)[C@@H]2O[C@@H]3O[C@H](C)CC(=O)[C@]3(O)O[C@@H]2[C@@H](NC)[C@H]1O`, the Potency is 0.935 µM (active).

Turning to `CC(=CC(=O)Nc1ccccc1C(=O)O)c1ccc2ccccc2c1`, the Potency is 7.43 µM (active).

On to `CCOC(=O)C1=C(C)NC(=S)NC1c1cccc(O)c1` (stereo not given), for which the Potency is 0.0372 µM (active).

`O=C(Nc1nnc(-c2ccco2)o1)c1cc(-c2ccccc2)nc2ccccc12`: the Potency is 18.7 µM (active).

`COc1cc2c(cc1OC)[C@@H]1C(=O)c3ccc4c(c3O[C@@H]1CO2)C=CC(C)(C)O4`: the Potency was 0.662 µM (active).

Regarding `OCC(O)C(O)C(O)CO` (stereo not given), the “viability, % of control” value is 85%.

For `CC(O)(C#Cc1ccc2c(c1)N(c1nc(N)ncc1Cl)CC2)c1nccs1` (stereo not given), the Potency is 1.18 µM (active).

As for `CCCCOc1ccc(C(=O)Nc2ccc(F)cc2F)cc1`, the “viability, % of control” value is 103%.

Take `C=CC(=O)Nc1ccc2ncnc(Nc3ccc(OCc4cccc(F)c4)c(Cl)c3)c2c1`: the Potency was 4.18 µM (active).

For `C[C@H](NCc1ccc(OCc2cccc(F)c2)cc1)C(N)=O`, the Potency is 2.64 µM (active).

In the case of `CN(CC(=O)N(Cc1ccc(C2CCCCC2)cc1)c1ccc(C(=O)O)c(O)c1)S(=O)(=O)c1c(F)c(F)c(F)c(F)c1F`, the Potency is 4.18 µM (active).

Turning to `CN(C)CC[C@H](c1ccc(Cl)cc1)c1ccccn1`, the “viability, % of control” value was 73.2%.

With `Cc1cc(C(=O)NOCCO)c(Nc2ccc(I)cc2F)n(C)c1=O`, the Potency is 0.0074 µM (active).

With `CCN(C(=O)c1c(O)c2c(Cl)cccc2n(C)c1=O)c1ccccc1`, the “viability, % of control” value is 122%.

Consider `NC(=O)Nc1cc(-c2ccc(CN3CCOCC3)cc2)sc1C(N)=O`, for which the Potency is 2.64 µM (active).

For the molecule `C=CC(=O)Nc1cc(NC(=O)c2ccc(C)c(NC(=O)c3ccno3)c2)cc(C(F)(F)F)c1`, the Potency is 16.6 µM (active).
